Among the data in PubChem BioAssay are inhibition and z-score values, retold here.

Activity calls are given as the source filed them. Unless noted, no stated cut-off is given here; in the data, active means inhibition above about 80%; inactive means the rest.

The nature of assay [1]: growth inhibition of RCMB18 medulloblastoma cells, cell-based, cisplatin and BGB IC40 combos (AID 1671462).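 Further: cells exposed to compound for four days.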 Conditions: stronger effect = higher value.
Assay [2] can be described thus: growth inhibition of CRL1545 osteosarcoma cells, cell-based, cisplatin and BGB IC20 combos (AID 1671464).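 Further: cells exposed to compound for 96 hours before readout; 0% = vehicle DMSO and 100% = high DMSO killing control.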 The following applies: stronger effect = higher value.
A short description of assay [3]: viability rescue of complex I mutant cybrids, primary screen, cell-based, galactose medium, ATP luminescence (AID 1645843;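 active means z-score of at least 1.8 in each of two replicates, scored against plate mean and spread of sample wells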;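 further: positive z means more ATP and so rescue of galactose-driven cybrid death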). Conditions: complex I mutant cybrid cells, 72 h, stronger effect = higher value.
Assay [4] is described as follows: LFS_MB_P medulloblastoma growth inhibition, cell-based, chromothripsis tumors, cisplatin or BGB combos (AID 1671449).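 Further: cells exposed for 96 hours; 0% = vehicle DMSO and 100% = killing by high DMSO.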 The following applies: LFS_MB_P medulloblastoma cells.
Assay [5] is described as follows: HDN33 neuroblastoma growth inhibition, cell-based, chromothripsis tumors, cisplatin or BGB combos (AID 1671450).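 Further: cells exposed to compound for four days; 0% = vehicle DMSO and 100% = cell killing by high DMSO.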 The following applies: HDN33 neuroblastoma cells, stronger effect = higher value.
Assay [6] is described as follows: ICB984 medulloblastoma cell growth inhibition, synergistic combos for chromothripsis tumors, cisplatin or BGB combos (AID 1671451; call rule not given here;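 further: cells exposed for 96 hours before readout; 0% = vehicle DMSO and 100% = killing by high DMSO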). The following applies: ICB984 medulloblastoma cells, drug combinations, stronger effect = higher value.
A short description of assay [7]: LFS_MB_1R medulloblastoma cell growth inhibition, synergistic combos for chromothripsis tumors, cisplatin or BGB combos (AID 1671452).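 Further: cells exposed for 96 hours before readout.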 Conditions: LFS_MB_1R medulloblastoma cells, stronger effect = higher value.
A short description of assay [8]: HTB85 osteosarcoma cell growth inhibition, synergistic combos for chromothripsis tumors, BGB or cisplatin IC20 combos (AID 1671453).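 Further: cells exposed for 96 hours before readout; 0% = vehicle DMSO and 100% = high DMSO killing control.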 The following applies: HTB85 osteosarcoma cells, drug combinations, stronger effect = higher value.
Assay [9] is described as follows: CRL2098 osteosarcoma cell growth inhibition, synergistic combos for chromothripsis tumors, BGB or cisplatin IC20 combos (AID 1671454).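 Further: cells exposed for 96 h before readout; 0% = vehicle DMSO and 100% = killing by high DMSO.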 Conditions: CRL2098 osteosarcoma cells, drug combinations, stronger effect = higher value.
Assay [10] is described as follows: HD-MB03 medulloblastoma cell growth inhibition, synergistic combos for chromothripsis tumors, BGB or cisplatin IC20 combos (AID 1671455; in the data active means inhibition above about 83%;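 further: 0% = vehicle DMSO and 100% = high DMSO as cytotoxic control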). Conditions: HD-MB03 medulloblastoma cells, stronger effect = higher value.
Assay [11] is described as follows: UWB1.289 ovarian carcinoma cell growth inhibition, synergistic combos for chromothripsis tumors, BGB or cisplatin combos (AID 1671456).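 Further: cells exposed to compound for four days; 0% = vehicle DMSO and 100% = killing by high DMSO.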 Conditions: UWB1.289 ovarian carcinoma cells, stronger effect = higher value.
Assay [12] is described as follows: LFS_MB_2R medulloblastoma cell growth inhibition, synergistic combos for chromothripsis tumors, cisplatin combos (AID 1671457).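 Further: cells exposed to compound for four days before readout.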 The following applies: LFS_MB_2R medulloblastoma cells, stronger effect = higher value.
The nature of assay [13]: MDA-MB-436 breast carcinoma cell growth inhibition, synergistic combos for chromothripsis tumors, BGB or cisplatin combos (AID 1671458; call rule not given here;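 further: cells exposed for 96 hours; 0% = vehicle DMSO and 100% = killing by high DMSO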). The following applies: MDA-MB-436 breast carcinoma growth inhibition, drug combinations, stronger effect = higher value.
Assay [14] is described as follows: UWB1.289_BRCA1 ovarian cancer growth, cell-based, BGB or cisplatin combinations (AID 1671459). Conditions: UWB1.289 BRCA1 ovarian carcinoma, drug combinations, stronger effect = higher value.
A short description of assay [15]: human astrocyte viability loss, single and combined drugs, cytotoxicity control for chromothriptic childhood tumor combination screen, cell-based, BGB or cisplatin IC20 combos (AID 1671460).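 Further: cells exposed to compounds for 96 hours before viability readout; 0% = vehicle and 100% = killing control.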 The following applies: Human astrocytes, drug combinations, stronger effect = higher value.
Assay [16] in a line: growth inhibition of BT084 medulloblastoma cells, cell-based, ICGC_MB145, cisplatin and BGB IC40 combos (AID 1671461).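 Further: cells exposed to drugs for 96 hours; 0% = vehicle DMSO and 100% = high DMSO full killing control.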 The following applies: drug combinations, stronger effect = higher value.
[17] abbreviates: measured here: BGB IC40 combination, at 0.05 µM.
Setting [18] is: measured here: combination with cisplatin, at 0.5 µM.
The mark [19] stands for this setting: measured here: with BGB IC20 combination, at 0.5 µM.
Where [20] appears, read: measured here: with cisplatin IC20 combination, at 0.5 µM.
[21] abbreviates: measured here: combination with BGB IC40, at 0.05 µM.
Setting [22] is: measured here: combination with cisplatin, at 5 µM.

By inhibition is commonly meant the drop in the measured response relative to a control, in per cent. On to `O=C(CCCCCCC(=O)NO)NO`, for which the inhibition in assay [1] (setting [17]) was -1.04%; in assay [1] (setting [18]), -1.18%; in assay [1] (single agent, at 5 µM) it was -14.5%; in assay [2] (at 0.5 µM) it was -30.5% (inactive); in [2] (setting [19]) it was -55.7%; in assay [2] (setting [20]), -17.9%. The inhibition in [2] (single agent, at 0.05 µM) is -50.7%; in assay [2] (single agent, at 5 µM) it was -1.16%.
With `COC(=O)CCC(=O)N1CCc2[nH]nc(-c3ccc4c(c3)OCO4)c2C1`, the z-score in [3] is -0.12 (inactive).
Still for that read-out and setting: next, `CCC1(CNC(=O)Nc2nc(C)ns2)CCC1`: 1.42 (inactive); `O=C(C1CCCCCC1)N1CCC(Cn2cc(CCO)nn2)CC1`: -0.51 (inactive).
As to `O=C1C(=Cc2cccnc2)C(=O)c2ccccc21`, the inhibition in [4] (at 0.5 µM, stronger effect = higher value) is -18.2% (inactive); in assay [4] (measured here: combination with BGB IC20, at 0.005 µM) it was -17.1%; in [4] (measured here: combination with BGB IC40, at 0.005 µM), 67.5%; in [4] (setting [21]), -27.5%; in assay [4] (measured here: combination with cisplatin, at 0.5 µM, stronger effect = higher value), -45.6%; in [4] (measured here: combination with cisplatin, at 5 µM, stronger effect = higher value), -16.1%. The inhibition in assay [5] (BGB combo, at 5 µM) was -24.2%; in assay [5] (at 0.5 µM), -0.8% (inactive); in assay [5] (cisplatin combo, at 5 µM), -15.7%; in [5] (setting [19]) it was -14.2%; in assay [5] (setting [20]), 14.1%; in assay [5] (single agent, at 5 µM), -16.1%. Moreover, the inhibition in [6] (BGB IC20 combo, at 0.005 µM) was 0.337%; in assay [6] (BGB IC40 combo, at 0.005 µM) it was -13.1%; in assay [6] (BGB IC40 combo, at 0.05 µM) it was -4.84%; in [6] (at 0.5 µM), -25.7% (inactive); in assay [6] (cisplatin combo, at 0.05 µM), -10.2%; in [6] (cisplatin combo, at 0.5 µM), -37.3%. In addition, the inhibition in assay [6] (cisplatin combo, at 5 µM) was -28.8%; in [6] (measured here: 5 uM single agent, at 5 µM), -20.5%; in assay [7] (at 0.5 µM) it was -8.72% (inactive); in assay [7] (setting [21]) it was -20.3%; in assay [7] (setting [18]) it was -8.61%; in assay [7] (setting [22]), -32.8%. In addition, the inhibition in [8] (at 0.5 µM) is -5.81% (inactive); in assay [8] (measured here: with BGB IC20, at 0.5 µM), 0.006%; in assay [8] (measured here: with BGB IC20, at 5 µM), -4.06%; in assay [8] (measured here: with cisplatin IC20, at 0.5 µM), -17.7%; in [8] (measured here: with cisplatin IC20, at 5 µM), 0.224%; in assay [8] (single agent, at 5 µM) it was 6.13%. Besides, the inhibition in assay [9] (at 0.5 µM) was -26.6% (inactive); in assay [9] (measured here: combination with BGB at IC20, at 0.5 µM), -25.9%; in assay [9] (measured here: combination with cisplatin at IC20, at 0.5 µM), -22.2%; in assay [10] (at 0.5 µM), -8.47% (inactive); in assay [10] (measured here: combo with BGB at IC20, at 0.5 µM), -12%; in assay [10] (measured here: combo with cisplatin at IC20, at 0.5 µM) it was -5.96%. Also, the inhibition in [11] (at 0.5 µM) was 0.75% (inactive); in [11] (measured here: inhibition with BGB combination, at 0.05 µM), 2.81%; in assay [11] (measured here: inhibition with cisplatin combination, at 0.05 µM) it was -5.97%; in assay [12] (at 0.5 µM), -15.3% (inactive); in [12] (setting [18]), -19.2%; in assay [12] (setting [22]) it was -18.7%. For the same compound, the inhibition was -13.9% (inactive) in assay [13] (at 0.5 µM); -13.8% in assay [13] (measured here: BGB combination, at 0.5 µM); -19.4% in assay [13] (measured here: BGB combination, at 5 µM); -27.6% in [13] (measured here: cisplatin combination, at 0.5 µM); -23.4% in assay [13] (measured here: cisplatin combination, at 5 µM); -3.65% in [14] (BGB combination, concentration series, at 5 µM). Moreover, the inhibition is -0.75% (inactive) in assay [14] (at 0.5 µM); 4.94% in assay [14] (cisplatin combination, concentration series, at 5 µM); 5.07% (inactive) in [15] (at 0.5 µM); -3.05% in assay [15] (measured here: combo with BGB IC20, at 0.5 µM); 0.407% in [15] (measured here: combo with cisplatin IC20, at 0.5 µM); -7.01% (inactive) in [16] (at 0.5 µM). Further, the inhibition is -1.5% in assay [16] (cisplatin combination, at 0.5 µM); -101% in assay [16] (cisplatin combination, at 5 µM); -30.3% in [16] (measured here: BGB IC40 combination 0.05 uM, at 0.05 µM); 9.68% in assay [16] (single agent, at 5 µM); -13.1% (inactive) in assay [1] (at 0.5 µM); 4.14% in [1] (cisplatin combo, at 5 µM). Moreover, the inhibition in assay [1] (setting [17]) is -19.1%; in assay [1] (setting [18]) it was -37%; in [1] (single agent, at 5 µM), -5.07%; in assay [2] (at 0.5 µM) it was 3.87% (inactive); in [2] (setting [19]), -10.3%; in assay [2] (setting [20]), 9.52%. The inhibition is -45.6% in assay [2] (single agent, at 0.05 µM) and -28.3% in assay [2] (single agent, at 5 µM).
